Results taken from article PMC4336329 (PLoS ONE, 2015).
Screen size: about 310,000 compounds; about 14,000 (4.5%) showed an effect of 50% or more. The effect is printed as a negative number. This is one part of a sample in which strong results are shown more often than they occur.

target: human ether-à-go-go-related gene (hERG) potassium channel (human, UniProt Q12809); assay: primary screen, population patch clamp on CHO cells stably expressing hERG; higher = less effect of the substance
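Note: peak tail current of the secondary pulse compared with the same well before compound.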

human ether-à-go-go-related gene (hERG) potassium channel, sequence (Q12809 whole entry, looked up): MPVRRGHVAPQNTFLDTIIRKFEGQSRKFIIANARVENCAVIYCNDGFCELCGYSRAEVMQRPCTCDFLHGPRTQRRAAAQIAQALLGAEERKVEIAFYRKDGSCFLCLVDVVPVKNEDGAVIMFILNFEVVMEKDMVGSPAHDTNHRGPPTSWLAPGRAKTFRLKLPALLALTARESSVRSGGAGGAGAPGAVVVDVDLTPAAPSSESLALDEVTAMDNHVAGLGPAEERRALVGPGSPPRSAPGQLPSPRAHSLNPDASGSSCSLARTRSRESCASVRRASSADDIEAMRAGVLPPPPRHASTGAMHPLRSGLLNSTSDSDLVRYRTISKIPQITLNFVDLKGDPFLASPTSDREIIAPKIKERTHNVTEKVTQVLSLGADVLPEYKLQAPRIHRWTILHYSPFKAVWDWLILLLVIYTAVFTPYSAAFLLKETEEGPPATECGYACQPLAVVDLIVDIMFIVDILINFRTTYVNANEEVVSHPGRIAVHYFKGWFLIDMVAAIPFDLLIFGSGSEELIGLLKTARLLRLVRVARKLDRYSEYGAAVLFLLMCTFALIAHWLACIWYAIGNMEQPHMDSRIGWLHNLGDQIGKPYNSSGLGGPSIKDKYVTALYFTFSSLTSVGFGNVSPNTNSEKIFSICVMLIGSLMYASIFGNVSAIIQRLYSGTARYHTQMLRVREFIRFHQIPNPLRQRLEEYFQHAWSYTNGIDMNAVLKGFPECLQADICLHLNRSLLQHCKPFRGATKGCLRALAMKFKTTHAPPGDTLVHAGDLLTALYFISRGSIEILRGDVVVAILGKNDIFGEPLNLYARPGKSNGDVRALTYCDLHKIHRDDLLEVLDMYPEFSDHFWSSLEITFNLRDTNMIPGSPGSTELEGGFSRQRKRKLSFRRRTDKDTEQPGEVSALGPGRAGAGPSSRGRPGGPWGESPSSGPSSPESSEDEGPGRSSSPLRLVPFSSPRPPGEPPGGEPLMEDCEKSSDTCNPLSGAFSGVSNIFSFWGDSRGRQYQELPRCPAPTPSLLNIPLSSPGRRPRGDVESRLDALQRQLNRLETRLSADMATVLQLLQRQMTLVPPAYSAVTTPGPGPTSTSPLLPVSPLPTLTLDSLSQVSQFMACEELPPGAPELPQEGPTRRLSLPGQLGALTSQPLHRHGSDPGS

Structure (SMILES)	hERG current change (%, negative = inhibition) at 10uM [%]
Cc1nc2ncnn2c(Nc2ccc3c(c2)OCO3)c1Cc1ccccc1	-55.1
Fc1ccc(/C=C/c2nnc(-c3cccs3)o2)cc1	16.7
Cc1ccc(OCCCCNC2CCCC(C)C2C)c(C)c1.O=C(O)C(=O)O (centres unmarked)	-56.9
COc1ccc(N2CCN(C(=O)C3CC(=O)N(c4ccc(C)cc4)C3)CC2)cc1 (centres unmarked)	-35.1
CCOC(=O)c1cnn(-c2sc(C(=O)OCC)c(C)c2C(=O)OCC)c1N	16.4
CCCOc1ccc(C(=O)N2CCCc3ccccc32)cc1	-26
O=C(NCCN1CCOCC1)C1CCN(Cc2ccccc2O)CC1	19.2
COc1ccc(N2CCN(CCCNC(=O)c3cc4sccc4n3C)CC2)cc1	-70.7
Cc1oc2c(c(C)cc3oc(=O)c(CC(=O)N[C@@H](CC(C)C)C(=O)O)c(C)c32)c1C	15.8
Cc1ccc(C(=O)N2CCN(c3ccc([N+](=O)[O-])cc3-n3cccc3)CC2)cc1	-56.4
CCN(CC)CCCNC(=O)c1nn(-c2ccc(OC)cc2OC)c(=O)c2ccccc12	-0.745
COC(=O)C1=C(c2ccc(F)cc2F)C[C@@H]2CC[C@H]1N2C(=O)NCc1ccc(F)cc1	-46.4
CCCCCCn1c(C(C)NC(=O)c2ccco2)nc2ccccc21 (centres unmarked)	-59.9
Fc1ccccc1N1CCN(CC2CCCCC2)CC1	-1.99
O=CNC1CCCc2c1[nH]c1ccc(Cl)cc21 (centres unmarked)	-9.15
CCOc1cc(C(=O)N2CCc3cc(OC)c(OC)cc3C2)ccc1OC(F)F	-35.7
Cc1ccc(F)cc1NC(=O)CN1CCN(Cc2ccccc2)CC1	-63.2
COc1ccc(OC)c(S(=O)(=O)NC2CCN(Cc3ccccc3)CC2)c1	-4.92
O=C(OCc1nc2ccsc2c(=O)[nH]1)c1ccccc1	0.869
Cc1cc(S(=O)(=O)N2CCOCC2)ccc1OCC(=O)NCC1CCCO1 (centres unmarked)	-0.633
COc1ccc(CNC(=O)N2CCN(c3ccc(F)cc3)CC2)cc1	-6.24
CCOC(=O)c1c(NC(=O)C2C3C=CC(C3)C2C(=O)O)sc2c1CCC(C)C2 (centres unmarked)	-6.93

Structure (SMILES)	hERG current change (%, negative = inhibition) at 10uM [%]
O=C(O)CN(c1ccccn1)S(=O)(=O)c1ccccc1	-8.38
CCCCCCCCCCCCCCCC[n+]1cccc(C(=O)N(CC)CC)c1.[Br-]	-69.7
CCOC(=O)/C=C/C(=O)OCC(=O)N1CCN(C(=O)c2ccco2)CC1	9.59
CCCOc1ccc(/C=N/NC(=O)CN2CCCCC2)cc1	-49.7
Cn1nnnc1SC1CC(=O)N(c2ccccc2)C1=O (centres unmarked)	2.48
Cc1cc2cc(C#N)c(SCC(=O)Nc3nonc3C)nc2cc1C	-0.0959
O=C(CCCCCn1c(=S)[nH]c2ccc(N3CCOCC3)cc2c1=O)NCc1ccccc1	12
Cc1cc(S(=O)(=O)NCCCN2CCOCC2)c(Cl)cc1Cl	-13.1
NNC(=O)CNc1cccc(Cl)c1	15.4
CCOC(=O)C1CCN(C(=O)C2CCN(S(=O)(=O)c3cc(Cl)ccc3Cl)CC2)CC1	-30.1
CC(C)C(CO)N1CCN(Cc2ccccc2)CCC1=O (centres unmarked)	4.74
O=C(Nc1ccc([N+](=O)[O-])cn1)c1cc(-c2cccc(Br)c2)nc2ccccc12	17.6
CCN1CCN(CCC(=O)Nc2ccc(Br)c(C)c2)CC1.Cl	-30.8
CCOc1ccccc1NC(=O)c1cc(C(=O)c2cc(OC)ccc2O)coc1=N	-20.3
O=S(=O)(NCCOc1ccccc1Cl)c1ccc2oc3ccccc3c2c1	3.52
COc1cc(/C=C/c2nc3ccccc3c(=O)[nH]2)cc(Br)c1O	30.6
Fc1ccccc1Cc1noc(CN2CCN(C/C=C/c3ccccc3)CC2)n1	-74
O=C(CN(c1cccc([N+](=O)[O-])c1)S(=O)(=O)c1ccccc1)NCc1ccccc1	-68.5
CCOc1cccc(OCC)c2c(C)[n+](CC3CCCO3)c(C)c1-2.[O-][Cl+3]([O-])([O-])[O-] (centres unmarked)	-36.9
COC(=O)c1cc(S(=O)(=O)NCc2ccc3c(c2)OCO3)cn1C	-0.484
COc1cccc(-c2cccc(NC(=O)C3CCN(Cc4cnn(C)c4)CC3)c2)c1	-15.6
Cc1ccc(N2C(S)=C(C#N)C(=O)NC2c2cccs2)cc1 (centres unmarked)	15.2
